Z-score data for twelve compounds are collected here from PubChem BioAssay.

Structures are written as SMILES.

This test can be described thus: HepG2 liver cancer cell viability effects, profiling panel, resazurin fluorescence, 24 h, PK04 Diversity Set (AID 1172). Also: test concentration not given here. The settings on record: higher = more signal. For orientation: Resazurin is reduced to fluorescent resorufin, in cell work by metabolically active cells.
In turn, `O=C(O)[C@@H]1[C@@H]2C(=O)N(c3ccccc3)C(=O)[C@@H]2C[C@@H]1Sc1ccccc1` had a z-score of -0.303.

Compound `CCOC(=O)C1=CC[C@@H](c2ccccc2F)N(S(=O)(=O)c2ccc(C)cc2)[C@H]1c1ccccc1` registered a z-score of 0.325.

The compound `C=CCN1Cc2ccccc2[C@@H]2OC(c3ccc(OCCCO)cc3)=N[C@]2(CC=C)C1=O` displayed a z-score of 0.151.

With `O=C(NCCN1CCOCC1)[C@@H]1c2ccccc2C(=O)N(C2Cc3ccccc3C2)[C@H]1c1ccc(CO)cc1`, the z-score was -0.174.

Regarding `C=CCC(OC(C)=O)[C@@H]1[C@@H](N(Cc2cccc3ccccc23)C(=O)Cc2ccc(OC)cc2)c2cc(OCCCO)ccc2N1C(=O)c1ccc(-c2ccccc2)cc1` (some centres not stated), the z-score was -0.433.

Turning to `CC(C)[Si](C#CCCCC#N)(O[C@H](c1ccccc1)c1cn(Cc2ccccc2)nn1)C(C)C`, the z-score is -0.538.

As for `NCCCCCCNC(=O)[C@@H]1C[C@@H]2C(=O)N[C@@H](CCCCN)C(=O)N2[C@@H]1c1ccc(O)cc1`, the z-score was determined as 0.0187.

For the compound `CCN(CC)c1ccc(N2CC=CC34O[C@@H]5/C=C\CCCOC(=O)C5[C@H]3C(=O)N(C(C)CO)[C@@H]4C2=O)cc1` (some centres not stated), the z-score was found to be 0.242.

`CC(C)N1C(=O)C[C@@](C(=O)O)(c2ccc([N+](=O)[O-])cc2)[C@H]1c1ccc(CO)cc1` returned a z-score of -0.847.

In the case of `CN(C)C(=O)[C@@]1(Cc2ccccc2)N=C(c2ccc(OCCCO)cc2)O[C@H]1c1ccccc1`, the z-score is 1.6.

`Cc1ccc(S[C@]2(C(=O)NC(C)C)CC(=O)N(Cc3cc(C(F)(F)F)cc(C(F)(F)F)c3)[C@@H]2c2ccc(CO)cc2)cc1` came in with a z-score of -0.489.

For `COCC(=C=CC[C@H](O)c1ccc(CO)o1)CCO`, the z-score was -0.116.
